Reference: PubChem BioAssay (NCATS)
Inconclusive results are not listed. Active and inactive are the calls of the source. Unless noted, calls come from the whole dose curve; as a rule, active = well fitted curve in the direction sought with a large enough effect; inconclusive = small, poorly fitted or top-dose-only effect, or another doubt; inactive = no such curve, though single readings can be large; an effect the other way counts as inactive or inconclusive.

What was measured:
[1] = Validation of Assay for Modulators of Lamin A Splicing (AID 1459; active = well fitted curve in the direction sought with a large enough effect in the signal ratio; the % refers to the signal ratio;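 note: cells exposed to compound for two days before reading; 0% is about no effect; ratio rise marks activators and ratio drop marks inhibitors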)
Procedure, shortened: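 S3 HeLa stably expressing lamin A-EGFP splicing minigene and DsRed2, 600 cells/well in Opti-MEM with 2% FBS, treated 48 h at 37C; laser-scanning cytometry gives GFP/RFP total intensity ratio; ancitabine positive control, 0.5% DMSO vehicle.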

[2] = target: DNA repair nuclease/redox regulator APEX1 (Homo sapiens) (UniProt P27695); assay: qHTS Validation Assay for Inhibitors of the Human Apurinic/apyrimidinic Endonuclease 1 (APE1) (AID 1705;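 note: TAMRA fluorescence gain over two minutes as APE1 cuts a quenched THF abasic duplex; % is set by controls: 0 for no effect and ±100 for the full control effect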)
Chain of DNA repair nuclease/redox regulator APEX1 (Homo sapiens) (P27695 whole entry, looked up): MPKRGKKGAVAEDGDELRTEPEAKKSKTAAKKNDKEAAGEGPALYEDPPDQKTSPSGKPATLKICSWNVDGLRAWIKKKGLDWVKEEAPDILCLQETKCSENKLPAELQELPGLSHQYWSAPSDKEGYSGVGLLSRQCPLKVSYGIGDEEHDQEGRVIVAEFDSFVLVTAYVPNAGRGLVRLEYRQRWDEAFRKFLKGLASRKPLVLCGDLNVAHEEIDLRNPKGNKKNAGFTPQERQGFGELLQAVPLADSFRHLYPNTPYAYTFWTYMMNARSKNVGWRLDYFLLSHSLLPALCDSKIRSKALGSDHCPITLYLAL
Procedure, shortened: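 Fluorogenic double-stranded THF abasic-site substrate (5'-TAMRA/3'-BHQ-2), 50 nM final. Enzyme preincubated with compound 15 min at room temperature, then substrate added. Kinetic fluorescence (ex 525/em 598 nm) read three times at 60 s intervals; activity taken as third-minus-first read difference.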

[3] = Counterscreen for APE1 Inhibitors: Fluorescent Dye Displacement Validation Assay (AID 1707);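 note: plate controls were ThO with dsDNA and no compound for no effect and ThO without dsDNA for full effect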
Procedure, shortened: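 Assay buffer: Tris-HCl pH7.5 with 50mM NaCl, 2 mM MgCl2, 0.01% Tween-20. Dye 250 nM, duplex 50 nM final. Readout: decrease in ThO endpoint fluorescence, 480 nm excitation, 540 nm emission.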

[4] = qHTS for differential inhibitors of proliferation of Plasmodium falciparum line 3D7 (AID 1876); note: potency is the fitted concentration of half-maximal effect
[5] = qHTS for differential inhibitors of proliferation of Plasmodium falciparum line HB3 (AID 1886); conditions: Potency: Plasmodium falciparum HB3 proliferation inhibition;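 note: parasites grown with compound for 72 h before SYBR Green readout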; note: potency is the fitted concentration of half-maximal effect;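 for activity change, negative = inhibition: plate controls were vehicle for no effect and reference inhibitor for full effect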
[6] = target: Ferritin light chain (Equus caballus) (UniProt P02791); assay: qHTS Validation Assay for Identification of Novel General Anesthetics (AID 2323); note: % is set by controls: 0 for no effect and ±100 for the full control effect
Chain of Ferritin light chain (Equus caballus) (P02791 2-175 limits assumed): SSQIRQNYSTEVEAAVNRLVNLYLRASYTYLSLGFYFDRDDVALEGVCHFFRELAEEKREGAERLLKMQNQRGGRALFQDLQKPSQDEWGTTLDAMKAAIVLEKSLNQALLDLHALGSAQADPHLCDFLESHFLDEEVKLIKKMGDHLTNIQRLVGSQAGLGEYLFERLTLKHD
Procedure, shortened: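 Horse-spleen apoferritin (10 uM) in PBS with 50% saturated 1-aminoanthracene; compounds pin-transferred, 10 min at room temperature. Fluorescence read at 380/535 nm, normalized to free 1-AMA and 1-AMA/apoferritin values; four-parameter Hill fit.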

[7] = target: ATP-dependent DNA helicase Q1 (Homo sapiens) (UniProt P46063); assay: qHTS Validation Assay for Inhibitors of RecQ-Like Dna Helicase 1 (RECQ1) (AID 2353);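 note: plate controls were DMSO vehicle for no effect and enzyme-free control for full effect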
Chain of ATP-dependent DNA helicase Q1 (Homo sapiens) (P46063 whole entry, looked up): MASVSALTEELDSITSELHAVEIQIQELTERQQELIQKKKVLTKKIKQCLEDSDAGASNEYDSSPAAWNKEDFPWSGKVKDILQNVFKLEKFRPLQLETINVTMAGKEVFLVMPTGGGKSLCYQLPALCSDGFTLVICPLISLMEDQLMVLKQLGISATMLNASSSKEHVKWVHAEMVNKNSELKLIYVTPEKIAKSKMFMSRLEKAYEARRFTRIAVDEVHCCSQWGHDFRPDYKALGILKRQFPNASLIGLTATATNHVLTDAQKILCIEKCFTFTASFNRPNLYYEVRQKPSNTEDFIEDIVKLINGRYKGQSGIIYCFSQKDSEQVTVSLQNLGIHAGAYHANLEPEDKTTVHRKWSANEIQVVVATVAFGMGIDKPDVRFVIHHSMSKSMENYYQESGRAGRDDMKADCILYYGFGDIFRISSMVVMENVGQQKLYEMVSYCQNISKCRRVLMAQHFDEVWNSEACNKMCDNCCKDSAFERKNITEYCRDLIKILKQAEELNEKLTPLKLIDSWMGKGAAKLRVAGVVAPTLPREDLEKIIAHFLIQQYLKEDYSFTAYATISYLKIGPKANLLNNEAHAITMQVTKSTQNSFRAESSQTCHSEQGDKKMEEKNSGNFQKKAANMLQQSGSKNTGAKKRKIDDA
Procedure, shortened: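 50 nM RECQ1T1 preincubated 15 min with compound in Tris pH 8.0 buffer with MgCl2, DTT, Tween-20 and 2.5 ug/ml poly(dI-dC); started with 200 nM TAMRA/BHQ-2 forked duplex and 2 mM ATP. Unwinding read as fluorescence (525/598 nm), two reads 2 h apart.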

[8] = Validation screen for small molecules that induce DNA re-replication in MCF 10A normal breast cells (AID 463097); note: 0% is about no effect; nearly all actives have a fitted effect of over 60% in size
Procedure, shortened: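 MCF 10A cells exposed to compound 48 hr at 37 C, 5% CO2, then Hoechst-stained 40 min. Laser-scanning imaging of nuclear DNA content (405 nm ex, 500-530 nm em); re-replication scored as rise in nuclei with elevated fluorescence intensity.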

[9] = Quantitative high throughput screen for delayed death inhibitors of the malarial parasite plastid, 96 hour incubation (AID 488745); note: nearly all actives have a fitted effect of over 70% in size; note: potency is the fitted concentration of half-maximal effect
Procedure, shortened: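 Growth of reporter-bearing P. falciparum in red cells is measured after 96 h with compound, covering two erythrocytic cycles. Luminescence from the integrated luciferase serves as the growth signal.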

[10] = target: M-phase phosphoprotein 8 (Homo sapiens) (UniProt Q99549); assay: qHTS Validation Assay for Inhibitors for MPP8 Chromodomain Interactions with Methylated Histone Tails (AID 488949); note: nearly all actives have a fitted effect of over 55% in size; note: potency is the fitted concentration of half-maximal effect; for activity change, negative = inhibition: top concentration of the series differs between compounds; % is set by controls: 0 for no effect and ±100 for the full control effect
Chain of M-phase phosphoprotein 8 (Homo sapiens) (Q99549 whole entry, looked up): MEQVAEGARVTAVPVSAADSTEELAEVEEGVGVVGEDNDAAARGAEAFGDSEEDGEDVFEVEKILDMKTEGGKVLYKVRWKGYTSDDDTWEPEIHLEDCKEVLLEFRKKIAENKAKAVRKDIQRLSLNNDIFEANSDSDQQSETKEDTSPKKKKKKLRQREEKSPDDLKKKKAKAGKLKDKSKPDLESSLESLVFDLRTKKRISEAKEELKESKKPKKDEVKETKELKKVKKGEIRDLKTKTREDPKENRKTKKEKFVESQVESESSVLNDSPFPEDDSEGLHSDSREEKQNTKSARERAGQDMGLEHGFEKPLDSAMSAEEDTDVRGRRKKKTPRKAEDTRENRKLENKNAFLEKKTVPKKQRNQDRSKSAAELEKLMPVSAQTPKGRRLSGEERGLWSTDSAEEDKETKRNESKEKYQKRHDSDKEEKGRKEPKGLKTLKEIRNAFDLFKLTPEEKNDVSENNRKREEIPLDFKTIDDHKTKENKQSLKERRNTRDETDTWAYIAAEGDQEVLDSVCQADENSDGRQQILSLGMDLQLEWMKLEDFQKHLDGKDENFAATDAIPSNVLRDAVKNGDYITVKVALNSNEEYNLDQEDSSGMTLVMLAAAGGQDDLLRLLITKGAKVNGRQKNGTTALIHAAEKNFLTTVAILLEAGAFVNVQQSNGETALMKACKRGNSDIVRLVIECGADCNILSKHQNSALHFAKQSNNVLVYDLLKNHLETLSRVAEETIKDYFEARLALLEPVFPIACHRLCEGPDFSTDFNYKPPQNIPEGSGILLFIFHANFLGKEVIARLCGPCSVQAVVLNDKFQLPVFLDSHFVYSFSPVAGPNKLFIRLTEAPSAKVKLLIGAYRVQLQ
Procedure, shortened: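 MPP8 (50 nM) was pre-bound to 50 nM biotinylated H3(1-18)K9me3 peptide in PBS pH 7.4 with 0.01% Tween-20. Compounds were then added for 30 min at room temperature, and complex disruption was read by AlphaScreen with streptavidin donor and nickel-chelate acceptor beads.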

[11] = target: Transient receptor potential cation channel subfamily V member 1 (Homo sapiens) (UniProt Q8NER1); assay: HTS Assay for Compounds that Act as Enhancers of the Vanilloid Receptor 1 (AID 488979); note: 0% is about no effect
Chain of Transient receptor potential cation channel subfamily V member 1 (Homo sapiens) (Q8NER1 whole entry, looked up): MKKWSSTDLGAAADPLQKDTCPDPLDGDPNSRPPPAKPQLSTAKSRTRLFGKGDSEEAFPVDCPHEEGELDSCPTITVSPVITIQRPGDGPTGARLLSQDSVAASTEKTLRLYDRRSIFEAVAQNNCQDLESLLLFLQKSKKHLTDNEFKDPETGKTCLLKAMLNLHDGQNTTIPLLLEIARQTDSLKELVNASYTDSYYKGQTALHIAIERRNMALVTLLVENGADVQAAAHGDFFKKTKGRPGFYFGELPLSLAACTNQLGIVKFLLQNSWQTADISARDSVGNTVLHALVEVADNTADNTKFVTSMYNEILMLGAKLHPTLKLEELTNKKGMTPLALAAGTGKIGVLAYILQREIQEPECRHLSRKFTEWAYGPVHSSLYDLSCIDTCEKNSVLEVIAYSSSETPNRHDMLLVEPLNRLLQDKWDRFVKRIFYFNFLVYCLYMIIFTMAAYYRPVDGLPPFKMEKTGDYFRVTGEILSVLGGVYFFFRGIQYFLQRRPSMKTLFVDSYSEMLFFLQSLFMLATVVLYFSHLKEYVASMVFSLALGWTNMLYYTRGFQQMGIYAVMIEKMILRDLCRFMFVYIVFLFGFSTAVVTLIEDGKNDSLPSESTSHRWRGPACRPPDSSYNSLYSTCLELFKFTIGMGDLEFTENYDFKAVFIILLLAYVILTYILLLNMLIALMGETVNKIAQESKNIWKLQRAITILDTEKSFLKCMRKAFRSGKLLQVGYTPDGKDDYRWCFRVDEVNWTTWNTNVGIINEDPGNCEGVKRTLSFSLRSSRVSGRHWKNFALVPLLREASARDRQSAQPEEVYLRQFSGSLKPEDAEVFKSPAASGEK
Procedure, shortened: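 Calcium influx kinetics via Fluo-8 (480/520 nm) in TRPV1-expressing cells, 2000/well cultured overnight at 35.5C. Compound-alone read 3 min (agonist phase), followed by EC20 capsaicin challenge for 2 min (enhancer phase).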

[12] = target: Thyrotropin receptor (Homo sapiens) (UniProt P16473); assay: qHTS Assay for Antagonists of the Thyroid Stimulating Hormone Receptor (AID 488980); note: 0% is about no effect
Chain of Thyrotropin receptor (Homo sapiens) (P16473 whole entry, looked up): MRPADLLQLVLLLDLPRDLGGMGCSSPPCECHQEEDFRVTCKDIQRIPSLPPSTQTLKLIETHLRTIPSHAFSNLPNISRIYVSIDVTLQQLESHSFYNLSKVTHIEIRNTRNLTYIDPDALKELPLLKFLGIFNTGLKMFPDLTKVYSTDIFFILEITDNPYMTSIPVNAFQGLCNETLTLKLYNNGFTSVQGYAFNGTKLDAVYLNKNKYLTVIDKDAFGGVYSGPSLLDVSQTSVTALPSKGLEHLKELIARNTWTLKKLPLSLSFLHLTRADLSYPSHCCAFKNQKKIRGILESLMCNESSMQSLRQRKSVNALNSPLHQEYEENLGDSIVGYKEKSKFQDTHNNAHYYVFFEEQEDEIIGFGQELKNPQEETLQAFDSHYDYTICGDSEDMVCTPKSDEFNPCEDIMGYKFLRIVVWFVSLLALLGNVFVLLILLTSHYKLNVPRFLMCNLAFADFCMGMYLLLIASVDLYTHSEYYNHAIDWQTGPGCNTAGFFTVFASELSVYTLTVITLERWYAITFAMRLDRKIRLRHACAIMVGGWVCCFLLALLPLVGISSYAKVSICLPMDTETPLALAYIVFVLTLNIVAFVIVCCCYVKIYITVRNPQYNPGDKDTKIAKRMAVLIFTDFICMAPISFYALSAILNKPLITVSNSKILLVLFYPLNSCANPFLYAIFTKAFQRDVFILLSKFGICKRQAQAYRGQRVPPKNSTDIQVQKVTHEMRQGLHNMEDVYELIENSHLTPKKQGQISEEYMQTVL
Procedure, shortened: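 TSHR-transfected HEK293 cells (2000/well) in HEPES-buffered HBSS with 70 uM RO 20-1724 were stimulated with 4 nM TSH (EC80, final) in the presence of compound. cAMP was measured by HTRF competition after lysis and 30 min at RT.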

[13] = target: Thyrotropin-releasing hormone receptor (Homo sapiens) (UniProt P34981); assay: qHTS for Small Molecule Agonists and Allosteric Enhancers of Human TRH Receptor: Validation Screen for Agonists (AID 493127;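 active = calcium activation more than 3 SD above the typical response in the agonist read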;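 note: intracellular calcium rise by fluo-8 fluorescence before TRH EC20 addition; 0% is about no effect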); conditions: TRH receptor agonist cell assay; at 2 µM; stronger effect = higher value
Chain of Thyrotropin-releasing hormone receptor (Homo sapiens) (P34981 whole entry, looked up): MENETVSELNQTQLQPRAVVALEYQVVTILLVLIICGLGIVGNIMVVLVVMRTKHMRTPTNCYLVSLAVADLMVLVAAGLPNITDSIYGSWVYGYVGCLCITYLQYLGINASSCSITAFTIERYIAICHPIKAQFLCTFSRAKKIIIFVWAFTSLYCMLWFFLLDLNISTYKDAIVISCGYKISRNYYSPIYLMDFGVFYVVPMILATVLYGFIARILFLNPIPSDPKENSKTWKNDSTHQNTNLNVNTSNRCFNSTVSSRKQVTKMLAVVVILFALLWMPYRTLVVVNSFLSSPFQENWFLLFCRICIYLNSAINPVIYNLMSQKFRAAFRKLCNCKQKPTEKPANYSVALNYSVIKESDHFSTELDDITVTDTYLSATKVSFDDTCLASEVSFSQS
Procedure, shortened: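 Gq-coupled calcium mobilization in TRHR cells after compound addition, monitored kinetically with fluo-8 dye on an FDSS reader.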

[14] = target: Galactokinase (Homo sapiens) (UniProt P51570); assay: qHTS Validation Assay for Inhibitors of Human Galactokinase (GALK) (AID 493189); note: 0% is about no effect
Chain of Galactokinase (Homo sapiens) (P51570 whole entry, looked up): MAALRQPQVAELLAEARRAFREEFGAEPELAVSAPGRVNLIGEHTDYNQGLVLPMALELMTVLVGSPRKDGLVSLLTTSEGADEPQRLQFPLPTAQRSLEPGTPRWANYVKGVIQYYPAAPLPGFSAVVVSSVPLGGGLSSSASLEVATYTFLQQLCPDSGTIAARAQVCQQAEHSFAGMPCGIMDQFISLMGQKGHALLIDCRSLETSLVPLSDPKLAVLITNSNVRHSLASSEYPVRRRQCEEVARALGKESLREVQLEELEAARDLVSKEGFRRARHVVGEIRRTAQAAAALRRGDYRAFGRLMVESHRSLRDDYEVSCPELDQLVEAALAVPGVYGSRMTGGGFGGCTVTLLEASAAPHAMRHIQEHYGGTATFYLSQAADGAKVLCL
Procedure, shortened: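 GALK (5 nM) with 35 uM ATP and 100 uM galactose in HEPES pH 8.0 with MgCl2, NaCl, DTT and BSA. Reaction ran 1 h at room temperature. Residual ATP read by Kinase-Glo Plus luminescence.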

[15] = target: Voltage-gated inwardly rectifying potassium channel KCNH2 (Homo sapiens) (UniProt Q12809); assay: qHTS Assay for Small Molecule Inhibitors of the Human hERG Channel Activity (AID 588834);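 note: top concentration of the series differs between compounds; % is set by controls: 0 for no effect and ±100 for the full control effect; lower thallium flux fluorescence means stronger hERG block; nearly all actives have a fitted effect of over 50% in size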
Procedure, shortened: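 U2OS cells BacMam-transduced with hERG, 2000 cells/well, compound ~10 min at 37 °C before stimulation buffer. FluxOR thallium flux fluorescence read kinetically on FDSS; decrease indicates block; AC50 from Hill fits.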

[16] = qHTS for differential inhibitors of proliferation of Plasmodium falciparum line D10 (AID 1877);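 note: parasites grown with compound for 72 h before DNA staining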; note: potency is the fitted concentration of half-maximal effect;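 for activity change, negative = inhibition: plate controls were vehicle wells for no effect and reference inhibitor wells for full effect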
[17] = qHTS for differential inhibitors of proliferation of Plasmodium falciparum line Dd2 (AID 1882); conditions: Potency: Plasmodium falciparum Dd2 proliferation inhibition; note: nearly all actives have a fitted effect of over 65% in size; note: potency is the fitted concentration of half-maximal effect;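 for activity change, negative = inhibition: compound exposure of 72 h on infected erythrocytes; plate controls were DMSO vehicle for no effect and 0.29 µM artemisinin for full effect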
Procedure, shortened: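 SYBR Green I DNA fluorescence read-out, ex 485/em 535 nm. Signals were normalized to 0.29 uM artemisinin and DMSO wells, then corrected using vehicle-only plates flanking each stack. Parasite growth ran 72 h in erythrocytes before lysis.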

[18] = Quantitative high throughput screen for delayed death inhibitors of the malarial parasite plastid, 48 hour incubation (AID 488752); note: nearly all actives have a fitted effect of over 65% in size; note: potency is the fitted concentration of half-maximal effect
Procedure, shortened: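 One parasite generation (48 h, 37 C, 5% CO2) of luciferase-reporter P. falciparum in erythrocytes is run with test compound; decreased luminescence indicates inhibited growth.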

[19] = target: Endonuclease 4 (Escherichia coli (strain K12)) (UniProt P0A6C1); assay: Counterscreen for APE1 Inhibitors: qHTS Validation Assay for Inhibitors of Endonuclease IV (AID 1708); note: % is set by controls: 0 for no effect and ±100 for the full control effect
Procedure, shortened: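 Enzymatic AP-site incision assay using a double-stranded THF substrate labelled with TAMRA and BHQ-2; released fluorescence signals activity. Enzyme 2 nM, substrate 50 nM, 15 min compound preincubation.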

[20] = qHTS Assay for Lipid Storage Modulators (AID 1519; calls by dose curve); conditions: Drosophila S3 cells, BODIPY lipid droplet/cell ratio, laser cytometry, cells loaded with oleic acid
Procedure, shortened: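 Cells seeded at 5,000 per well were treated with compounds over a concentration series and loaded with oleic acid (400 uM, as added). Lipid droplet fluorescence (488 nm excitation, 500-530 nm channel) was read by laser-scanning cytometry and normalized to 20 uM Triacsin C.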

CCCCC#Cc1nc(N)c2ncn([C@@H]3O[C@H](C(=O)NCC)[C@@H](O)[C@H]3O)c2n1
active: Potency [4] 8.91 µM | Potency [5] 11.2 µM | Potency [9] 13.1 µM
inactive: outcome [1] | Potency [2] | Potency [3] | outcome [6] | Potency [7] | outcome [8] | Potency [10] | outcome [11] | outcome [12] | activation [13] -0.438% | outcome [14] | Potency [15]

COC(=O)c1c(-c2cc(OC)c(OC)c(OC)c2)c2ccc(OCc3ccccn3)cc2c(=O)n1-c1ccc(N)cc1
active: Potency [4] 3.98 µM | Potency [16] 7.08 µM | Potency [17] 2 µM | Potency [5] 2.82 µM | Potency [9] 7.38 µM | Potency [18] 9.28 µM | Potency [10] 28.2 µM
inactive: outcome [1] | Potency [2] | Potency [3] | outcome [6] | Potency [7] | outcome [8] | outcome [11] | outcome [12] | activation [13] -4% | outcome [14]

C[C@]12C=CC(=O)C=C1CCC1C2=CC[C@]2(C)[C@@H](C(=O)CN3CCN(c4cc(N5CCCC5)nc(N5CCCC5)n4)CC3)CC[C@@H]12 (some centres not stated)
inactive: outcome [1] | Potency [2] | Potency [7] | outcome [12] | activation [13] 1.5% | outcome [14] | Potency [15]
active: Potency [9] 13.1 µM | Potency [18] 13.1 µM

CCn1c(=O)c2[nH]c(-c3ccccc3)nc2n(CC)c1=O
inactive: outcome [1] | Potency [2] | Potency [3] | outcome [19] | Potency [4] | Potency [16] | Potency [17] | Potency [5] | Potency [7] | outcome [8] | Potency [18] | Potency [10] | outcome [11] | outcome [12] | activation [13] 0.688% | outcome [14]

CC(C)C[C@H]1C(=O)N2CCCC2[C@]2(O)O[C@](NC(=O)[C@@H]3C=C4c5cccc6[nH]c(Br)c(c56)C[C@H]4N(C)C3)(C(C)C)C(=O)N12 (some centres not stated)
inactive: outcome [1] | Potency [2] | Potency [3] | outcome [6] | Potency [7] | Potency [10] | outcome [11] | outcome [12] | activation [13] 0.625% | outcome [14] | Potency [15]
active: Potency [9] 9.28 µM | Potency [18] 8.28 µM

CCCC(=O)NCCc1c2n(c3ccc(OC)cc13)Cc1ccccc1-2
inactive: outcome [1] | Potency [3] | outcome [19] | Potency [17] | outcome [6] | Potency [7] | outcome [8] | Potency [9] | Potency [10] | outcome [11] | outcome [12] | activation [13] -7.06% | outcome [14] | Potency [15]

NC[C@@H](O)c1ccc(O)c(O)c1
7.41%: max response ([20]; measured here: cell count channel max response)
inactive: activity change, negative = inhibition ([20]; at 57.5 µM (top of the series)) 7.77%
16.7%: max response ([20]; measured here: lipid channel max response)
